Data reported in PubChem BioAssay (NCATS).
Inconclusive results are not listed. Where a call stands in place of a potency, no number is given. Calls of active or inactive are those of the source. Unless noted, the call rests on the fitted dose curve; in most records, active means well fitted inhibition curve with a large enough effect; inconclusive means small, poorly fitted or top-dose-only effect; inactive means flat fitted curve, though single readings scatter.

How the values were obtained:
[1] = qHTS drug screen for cell cycle checkpoint inhibitors in PARPi-resistant BRCA-mutant ovarian cancer cell lines. (AID 1963452; calls by dose curve); details: PEO1/OlaR viability, CellTiter-Glo luminescence, 96 h, stronger effect = lower value
Procedure, shortened: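 PEO1, PEO4 and PEO1/OlaR ovarian cancer cells, 600 per well, exposed 96 h at 37C to a dilution series. Viability read by CellTiter-Glo luminescence, normalized to DMSO and empty wells; activity summarized as Z-AUC.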

[2] = qHTS profiling for inhibitors of Plasmodium falciparum proliferation (AID 504749); further: nearly all actives have a fitted effect of over 60% in size; further: potency means the concentration at half of the fitted maximal effect; details: P. falciparum in erythrocytes, SYBR Green DNA, 72 h
Procedure, shortened: (§1)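 Parasite proliferation within erythrocytes, 72 h exposure. Endpoint: SYBR Green I fluorescence after overnight lysis at room temperature. Controls: 0.29 uM artemisinin, DMSO.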

3D7 = assay: as above; details: P. falciparum in erythrocytes, SYBR Green DNA, 72 h; series mostly up to 28.7 µM
Procedure, shortened: as §1

7G8 = assay: as above; details: P. falciparum in erythrocytes, SYBR Green DNA, 72 h; series mostly up to 28.7 µM
Procedure, shortened: as §1

AS120 = assay: as above; details: P. falciparum in erythrocytes, SYBR Green DNA, 72 h; series mostly up to 28.7 µM
Procedure, shortened: as §1

ATS189 = assay: as above; details: P. falciparum in erythrocytes, SYBR Green DNA, 72 h; series mostly up to 28.7 µM
Procedure, shortened: as §1

AA1029 = assay: as above; details: P. falciparum in erythrocytes, SYBR Green DNA, 72 h; series mostly up to 28.7 µM
Procedure, shortened: as §1

ATS95 = assay: as above; details: P. falciparum in erythrocytes, SYBR Green DNA, 72 h; series mostly up to 28.7 µM
Procedure, shortened: as §1

C2A = assay: as above; details: P. falciparum in erythrocytes, SYBR Green DNA, 72 h; series mostly up to 28.7 µM
Procedure, shortened: as §1

CP185 = assay: as above; details: P. falciparum in erythrocytes, SYBR Green DNA, 72 h; series mostly up to 28.7 µM
Procedure, shortened: as §1

[3] = at 28.7 µM (top of the series), parasite line A
[4] = at 28.7 µM (top of the series), parasite line B

SMILES | Z-AUC [1] | Z-AUC ([1]; measured here: PEO1 parental Z-AUC) | Z-AUC ([1]; measured here: PEO4 Z-AUC) | Potency ([2]; parasite line A) | Potency ([2]; parasite line B) | Potency (3D7) | Potency (7G8) | Potency (AS120) | Potency (ATS189) | activity, negative = inhibition [2, 3] | activity, negative = inhibition [2, 4] | Potency (AA1029) | Potency (ATS95) | Potency (C2A) | Potency (CP185) | activity, negative = inhibition ([2]; at 12.8 µM (top of the series), parasite line A) | activity, negative = inhibition ([2]; at 12.8 µM (top of the series), parasite line B)
CCCCCN=C(N)N/N=C/c1c[nH]c2ccc(OC)cc12 | -0.801 (inactive) | -1.05 | -1.17 | 8.91 µM (active) | 12.6 µM (active) | 8.91 µM (active) | 1 µM (active) | 10 µM (active) | 5.01 µM (active) |  |  |  |  |  |  |  | 
O=C(NCCc1c[nH]c2ccccc12)c1cccnc1 |  |  |  |  |  | inactive | inactive | inactive | inactive | 0.138% (inactive) | 13.6% (inactive) | inactive | inactive | inactive | inactive |  | 
C[N+]1(CC2COC(c3ccccc3)(C3CCCCC3)O2)CCCCC1 (centres undefined) |  |  |  | 2.82 µM (active) | 4.47 µM (active) | 7.08 µM (active) | 2.51 µM (active) | 7.08 µM (active) | 8.91 µM (active) |  |  | 5.01 µM (active) | 6.31 µM (active) | 10 µM (active) | 5.01 µM (active) |  | 
O=C(Nc1ccc([N+](=O)[O-])cc1)Nc1ccc([N+](=O)[O-])cc1 |  |  |  |  |  | 7.08 µM (active) | 1.41 µM (active) | inactive | inactive | 3.88% (inactive) | -6.66% (inactive) | inactive | inactive | inactive | inactive |  | 
CC(=O)Nc1ccc(OC(=O)c2ccccc2OC(C)=O)cc1 |  |  |  |  |  | inactive | inactive | inactive | inactive | -24.5% (inactive) | 5.15% (inactive) | inactive | inactive | inactive | inactive |  | 
CC(=O)N[C@@H](CCC(=O)O)C(=O)O |  |  |  |  |  | inactive | inactive | inactive | inactive | 4.59% (inactive) | 2.94% (inactive) | inactive | inactive | inactive | inactive |  | 
Cc1c(-c2ccccc2)oc2c(C(=O)OCCN3CCCCC3)cccc2c1=O |  |  |  |  |  | inactive | inactive | inactive | inactive |  |  | inactive | inactive | inactive | inactive | 0.972% (inactive) | 6.11% (inactive)
CCN1/C(=C/C=C/c2sc3ccccc3[n+]2CC)Sc2ccccc21 |  |  |  | 0.0891 µM (active) | 0.178 µM (active) | 0.141 µM (active) | 0.0794 µM (active) | 0.199 µM (active) | 0.158 µM (active) |  |  | 0.178 µM (active) | 0.178 µM (active) | 0.126 µM (active) | 0.112 µM (active) |  | 
OCCOCCN1CCN(C2=Nc3ccccc3Sc3ccccc32)CC1 |  |  |  |  |  | inactive | inactive | inactive | inactive | 0.502% (inactive) | 13.4% (inactive) | inactive | inactive | inactive | inactive |  | 
